From PubChem BioAssay (Tox21) come the findings set out here.

Inconclusive results are not listed. Active and inactive are the calls of the source. Unless noted, calls come from the whole dose curve; as a rule, active = well fitted curve in the direction sought with a large enough effect in the repeat runs; inconclusive = weak or mixed curves; inactive = no such curve, though single readings can be large; an effect the other way counts as inactive or inconclusive.

Assay [1] is described as follows: qHTS assay to identify small molecule agonists of the sonic hedgehog signaling (Shh) pathway (AID 1259368; calls by dose curve; note: series mostly up to about 92 µM; nearly all actives have a fitted effect of over 15% in size). The procedure, abridged:
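NIH/3T3-derived 3T3Gli1-Luc cells carrying a stably integrated Gli1 response element–firefly luciferase reporter were plated, left 4 hr at 37 C, then given compounds in DMSO for 24 hr. Luminescence was read 30 min after adding luciferase reagent.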
A general note: qHTS replaces the single test concentration by a dilution series.

Assay [2] addresses Estrogen receptor beta (Homo sapiens) (UniProt Q92731). Briefly: qHTS assay to identify small molecule agonists of the estrogen receptor beta (ER-beta) signaling pathway (AID 1259377; active = well fitted activation curve with a large enough effect in the signal ratio in the repeat runs, not every such curve was filed as active; the % refers to the signal ratio). Summed up:
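Beta-lactamase reporter readout: fluorescence of LiveBLAzer B/G FRET substrate after 2 h at room temperature, following 16 h compound treatment of ER-beta-UAS-bla HEK293T cells at 37C in 2% charcoal-stripped FBS medium.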

The target is the same in assay [3]. As to the kind of experiment: qHTS assay to identify small molecule antagonists of the estrogen receptor beta (ER-beta) signaling pathway (AID 1259378; active = well fitted inhibition curve with a large enough effect in the signal ratio in the repeat runs, not every such curve was filed as active; the % refers to the signal ratio). Summed up: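 ER-beta-UAS-bla HEK293T (GripTite) cells in 2% charcoal-stripped FBS medium were preincubated 6 hr at 37C, dosed with compound, then stimulated with 1 nM E2 (final) for 16 hr; beta-lactamase reporter read by B/G FRET fluorescence after 2 hr substrate loading.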

The nature of assay [4]: qHTS assay to identify small molecule agonists of the androgen receptor (AR) signaling pathway in the presence of an antagonist - cell viability counter screen (AID 1259379).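 Note: MDA-kb2 human breast cancer cells carrying an MMTV luciferase reporter; series mostly up to about 92 µM; nearly all actives have a fitted effect of over 25% in size.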 Summed up:
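MDA-kb2 human breast carcinoma cells (stable MMTV-luciferase, AR/GR responsive) were seeded 3,000 cells/well, pre-incubated 5 hr at 37C without CO2, then given 3.0uM nilutamide and compounds at 15 concentrations for 16 hr. Viability was read by CellTiter-Fluor fluorescence.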

Assay [5] is described as follows: qHTS assay to identify small molecule agonists of the estrogen receptor beta (ER-beta) signaling pathway - cell viability counter screen (AID 1259380). Note: nearly all actives have a fitted effect of over 30% in size. Summed up: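 ER-beta-UAS-bla HEK293T cells in medium with 2% charcoal-stripped FBS were preincubated 6 hr at 37C, dosed with compound in DMSO for 16 hr, then after the bla read, CellTiter-Glo was added for 30 min at room temperature; luminescence recorded.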

Assay [6] can be described thus: qHTS assay to identify small molecule antagonists of the estrogen receptor beta (ER-beta) signaling pathway - cell viability counter screen (AID 1259382). Note: series mostly up to about 92 µM; nearly all actives have a fitted effect of over 55% in size. The procedure, abridged: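 ER-beta-UAS-bla HEK293T cells (2,000/well, 2% charcoal-stripped FBS) were pre-incubated 6 hr at 37C, then given compound plus 1nM final 17-beta-estradiol for 16 hr. Viability was read in the same wells by CellTiter-Glo luminescence after 30 min at room temperature.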

Assay [7] is described as follows: qHTS assay to identify small molecule agonists or antagonists of the thyroid stimulating hormone receptor (TSHR) signaling pathway - wild type cell line counter screen (AID 1259384; calls by dose curve). Summed up: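 Wild-type HEK293 cells were plated 18 h at 37 C/5% CO2, pin-dosed with compound plus Ro20-1724 medium, held 30 min at room temperature, then given cAMP-d2 and anti-cAMP-cryptate; fluorescence was read after 1 h. Fifteen concentrations, triplicate.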

Assay [8] concerns the target Thyrotropin receptor (Homo sapiens) (UniProt P16473). Briefly: qHTS assay to identify small molecule antagonists of the thyroid stimulating hormone receptor (TSHR) signaling pathway (AID 1259385; calls by dose curve; note: nearly all actives have a fitted effect of over 20% in size). The procedure, abridged:
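TSHR-HEK293 cells were plated and held 18 h at 37C/5% CO2, then given compound plus Ro20-1724 and stimulated with TSH at 1.5 ng/mL final. After 30 min at room temperature, cAMP was detected with cAMP-d2/anti-cAMP-cryptate (1 h) by fluorescence.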

Assay [9] can be described thus: qHTS assay to identify small molecule agonists of the estrogen receptor alpha (ER-alpha) signaling pathway in the presence of an antagonist - cell viability counter screen (AID 1259386).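 Note: series mostly up to about 92 µM; cells exposed to compounds for 22 h at 37 °C before the viability read; nearly all actives have a fitted effect of over 30% in size.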 Summed up:
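VM7Luc4E2 cells (endogenous full-length ER-alpha, 4×ERE-luciferase) were held 5 days in phenol red-free medium with 10% charcoal-stripped FBS, plated, then given 10.0nM ICI-182,780 and compounds at 15 concentrations for 22hr at 37C; viability read by CellTiter-Fluor fluorescence.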

The target in assay [10] is Progesterone receptor (Homo sapiens) (UniProt P06401). As to the kind of experiment: qHTS assay to identify small molecule agonists of the progesterone receptor (PR) signaling pathway (AID 1346784; calls by dose curve; note: nearly all actives have a fitted effect of over 30% in size). Summed up: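 HEK 293T PR-UAS-bla reporter cells, 2% charcoal-stripped FBS; 6 hr settle at 37C/5% CO2, compound (DMSO) 16 hr, LiveBLAzer B/G FRET substrate 2 hr RT, fluorescence intensity read.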
Sequence of Progesterone receptor (Homo sapiens) (P06401 whole entry, looked up): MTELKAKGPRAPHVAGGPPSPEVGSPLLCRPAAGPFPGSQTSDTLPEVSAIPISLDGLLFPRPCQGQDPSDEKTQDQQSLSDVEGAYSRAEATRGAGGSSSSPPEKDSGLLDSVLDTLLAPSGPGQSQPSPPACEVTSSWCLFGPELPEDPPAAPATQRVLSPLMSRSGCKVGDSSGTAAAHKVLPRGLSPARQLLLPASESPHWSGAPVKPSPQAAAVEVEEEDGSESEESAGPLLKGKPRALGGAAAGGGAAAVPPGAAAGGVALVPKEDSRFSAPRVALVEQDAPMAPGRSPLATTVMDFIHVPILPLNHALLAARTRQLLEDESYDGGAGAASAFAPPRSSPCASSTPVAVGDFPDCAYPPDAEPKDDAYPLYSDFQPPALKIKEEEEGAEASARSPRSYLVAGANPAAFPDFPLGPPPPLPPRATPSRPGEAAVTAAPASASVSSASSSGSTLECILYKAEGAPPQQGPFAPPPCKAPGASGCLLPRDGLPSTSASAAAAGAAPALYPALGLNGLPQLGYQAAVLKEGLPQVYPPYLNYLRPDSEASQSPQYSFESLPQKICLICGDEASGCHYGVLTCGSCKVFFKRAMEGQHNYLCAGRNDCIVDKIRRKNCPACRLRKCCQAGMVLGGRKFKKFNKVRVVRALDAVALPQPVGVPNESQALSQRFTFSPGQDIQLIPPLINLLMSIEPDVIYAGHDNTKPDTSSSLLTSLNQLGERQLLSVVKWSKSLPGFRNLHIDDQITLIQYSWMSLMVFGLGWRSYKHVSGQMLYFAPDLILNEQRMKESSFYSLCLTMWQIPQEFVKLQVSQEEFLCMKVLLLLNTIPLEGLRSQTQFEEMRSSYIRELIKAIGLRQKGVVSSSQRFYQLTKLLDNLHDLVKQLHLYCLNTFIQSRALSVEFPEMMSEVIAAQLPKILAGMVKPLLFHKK

Assay [11] shares this target. Briefly: qHTS assay to identify small molecule antagonists of the progesterone receptor (PR) signaling pathway (AID 1346795; active = well fitted inhibition curve with a large enough effect in the signal ratio in the repeat runs, not every such curve was filed as active; the % refers to the signal ratio). Summed up: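 Beta-lactamase reporter, HEK293T PR-UAS-bla line; 2% charcoal-stripped FBS; 6 hr pre-incubation, 37C/5% CO2. Compound + R5020 1 nM final, 16 hr. LiveBLAzer B/G FRET substrate, 2 hr RT; fluorescence intensity read.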
Assay [12] can be described thus: qHTS assay to identify small molecule antagonists of the progesterone receptor (PR) signaling pathway - cell viability counter screen (AID 1346798). Note: series mostly up to about 92 µM; nearly all actives have a fitted effect of over 50% in size. Summed up: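 Luminescence readout (CellTiter-Glo, 30 min, RT) of viability in PR-UAS-bla HEK293T cells exposed to compound and R5020 agonist for 16 hr at 37C, 5% CO2; run in the same wells as the beta-lactamase reporter read.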

Assay [13] in a line: qHTS assay to identify small molecule agonists of the progesterone receptor (PR) signaling pathway - cell viability counter screen (AID 1346799; calls by dose curve; note: nearly all actives have a fitted effect of over 45% in size). The procedure, abridged: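 HEK293T PR-UAS-bla, 3,000 cells/well, 2% charcoal-stripped FBS; 6 h settle, compound 16 h at 37C/5% CO2; LiveBLAzer 2 h RT, then CellTiter-Glo 30 min RT, luminescence read.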
Assay [14] in a line: qHTS assay to identify small molecule agonists of the TGF-beta/Smad signaling pathway - cell viability counter screen (AID 1346829). Note: top concentration of the series differs between compounds; nearly all actives have a fitted effect of over 45% in size. The procedure, abridged: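 Luminescence from CellTiter-Glo, read after a 30 min room-temperature incubation, gives cell viability of SBE-bla HEK 293T cells treated 5 hr with compounds at 37 C.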
Assay [15] in a line: qHTS assay to identify small molecule agonists of the TGF-beta/Smad signaling pathway (AID 1346859; active = well fitted activation curve with a large enough effect in the signal ratio in the repeat runs, not every such curve was filed as active; the % refers to the signal ratio; note: series mostly up to about 77 µM). Summed up:
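Read-out: fluorescence at 460 and 530 nm (405 nm excitation) after a 2 hr room-temperature incubation with beta-lactamase FRET substrate. SBE-bla HEK 293T cells had been treated with test compounds for 5 hr at 37 C.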

The target of assay [16] is Thyrotropin-releasing hormone receptor (Homo sapiens) (UniProt P34981). As to the kind of experiment: qHTS assay to identify small molecule antagonists of the thyrotropin-releasing hormone receptor (TRHR) signaling pathway (AID 1346877; active = well fitted inhibition curve with a large enough effect in the repeat runs, not every such curve was filed as active; note: series mostly up to about 51 µM). Summed up:
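TRHR-expressing HEK293 cells were seeded, cultured 18 h at 37 °C, then loaded with calcium dye for 2 h. Compounds were pre-incubated 5 min at room temperature before 1 nM TRH (final) was added, and kinetic fluorescence was recorded for 3 min.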

A short description of assay [17]: qHTS assay to identify small molecule antagonists of the sonic hedgehog signaling (Shh) pathway (AID 1259369; calls by dose curve; note: nearly all actives have a fitted effect of over 45% in size; note: potency is the fitted concentration of half-maximal effect). The procedure, abridged: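 NIH/3T3-derived 3T3Gli1-Luc cells with stably integrated Gli1-Luc reporter were preincubated 4hr at 37 C, then given compounds in DMSO plus Shh conditioned medium and incubated 24hr. Firefly luciferase luminescence read after 30min reagent at room temperature.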

Assay [18] has as its target Estrogen receptor (Homo sapiens) (UniProt P03372). Briefly: qHTS assay to identify small molecule agonists of the estrogen receptor alpha (ER-alpha) signaling pathway in the presence of an antagonist (AID 1259383; calls by dose curve; note: top concentration of the series differs between compounds; nearly all actives have a fitted effect of over 15% in size). The procedure, abridged: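 VM7Luc4E2 cells (endogenous full-length ER-alpha, 4×ERE-luciferase) were precultured 5 days in phenol red-free medium with 10% charcoal-stripped FBS, given 10.0nM ICI-182,780 (final), then treated with compounds at 15 concentrations for 22hr at 37C; luminescence read with ONE-Glo.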

The nature of assay [19]: qHTS assay to identify small molecule antagonists of the TGF-beta/Smad signaling pathway - cell viability counter screen (AID 1346824). Note: nearly all actives have a fitted effect of over 50% in size. Summed up:
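SBE-bla HEK 293T cells were plated overnight at 37 C, then given compounds in DMSO plus TGF-beta1 (added as 0.25 ng/mL solution) for 5 hr. After the bla read, CellTiter-Glo was added to the same wells and luminescence read after 30 min at room temperature.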

Sequence of Thyrotropin receptor (Homo sapiens) (P16473 whole entry, looked up): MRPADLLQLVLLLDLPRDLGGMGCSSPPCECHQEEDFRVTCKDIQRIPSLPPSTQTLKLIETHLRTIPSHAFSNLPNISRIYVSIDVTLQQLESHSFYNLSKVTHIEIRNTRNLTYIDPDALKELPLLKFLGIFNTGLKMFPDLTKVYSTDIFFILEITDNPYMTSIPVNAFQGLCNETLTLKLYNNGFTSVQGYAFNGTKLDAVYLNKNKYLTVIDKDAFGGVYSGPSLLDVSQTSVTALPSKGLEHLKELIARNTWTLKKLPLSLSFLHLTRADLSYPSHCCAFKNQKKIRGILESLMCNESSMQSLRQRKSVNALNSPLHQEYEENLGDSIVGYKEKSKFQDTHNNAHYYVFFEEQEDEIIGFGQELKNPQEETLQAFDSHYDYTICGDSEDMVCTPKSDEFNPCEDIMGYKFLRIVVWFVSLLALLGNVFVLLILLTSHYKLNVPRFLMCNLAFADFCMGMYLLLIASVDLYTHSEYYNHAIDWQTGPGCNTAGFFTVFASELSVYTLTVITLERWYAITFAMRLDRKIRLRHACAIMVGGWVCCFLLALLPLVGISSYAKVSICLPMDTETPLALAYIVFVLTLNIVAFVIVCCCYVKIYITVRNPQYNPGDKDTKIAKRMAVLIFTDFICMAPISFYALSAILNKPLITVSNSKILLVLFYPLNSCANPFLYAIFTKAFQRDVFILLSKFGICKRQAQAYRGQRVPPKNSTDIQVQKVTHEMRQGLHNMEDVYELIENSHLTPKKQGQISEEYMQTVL
Sequence of Estrogen receptor beta (Homo sapiens) (Q92731 whole entry, looked up): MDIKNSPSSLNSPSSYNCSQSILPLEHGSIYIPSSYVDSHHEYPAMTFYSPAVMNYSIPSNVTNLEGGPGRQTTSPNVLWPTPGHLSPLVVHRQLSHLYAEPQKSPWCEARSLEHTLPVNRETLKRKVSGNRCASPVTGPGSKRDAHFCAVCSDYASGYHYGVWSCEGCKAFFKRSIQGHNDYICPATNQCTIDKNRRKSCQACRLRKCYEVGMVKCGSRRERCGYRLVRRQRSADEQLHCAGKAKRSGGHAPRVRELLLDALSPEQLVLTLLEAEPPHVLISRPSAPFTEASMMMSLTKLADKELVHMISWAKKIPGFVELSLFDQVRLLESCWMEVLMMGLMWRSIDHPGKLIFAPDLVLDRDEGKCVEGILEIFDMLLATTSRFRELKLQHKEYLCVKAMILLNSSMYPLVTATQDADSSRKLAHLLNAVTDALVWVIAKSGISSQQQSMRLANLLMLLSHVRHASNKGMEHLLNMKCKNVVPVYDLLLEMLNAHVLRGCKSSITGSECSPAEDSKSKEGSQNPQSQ
Sequence of Estrogen receptor (Homo sapiens) (P03372 whole entry, looked up): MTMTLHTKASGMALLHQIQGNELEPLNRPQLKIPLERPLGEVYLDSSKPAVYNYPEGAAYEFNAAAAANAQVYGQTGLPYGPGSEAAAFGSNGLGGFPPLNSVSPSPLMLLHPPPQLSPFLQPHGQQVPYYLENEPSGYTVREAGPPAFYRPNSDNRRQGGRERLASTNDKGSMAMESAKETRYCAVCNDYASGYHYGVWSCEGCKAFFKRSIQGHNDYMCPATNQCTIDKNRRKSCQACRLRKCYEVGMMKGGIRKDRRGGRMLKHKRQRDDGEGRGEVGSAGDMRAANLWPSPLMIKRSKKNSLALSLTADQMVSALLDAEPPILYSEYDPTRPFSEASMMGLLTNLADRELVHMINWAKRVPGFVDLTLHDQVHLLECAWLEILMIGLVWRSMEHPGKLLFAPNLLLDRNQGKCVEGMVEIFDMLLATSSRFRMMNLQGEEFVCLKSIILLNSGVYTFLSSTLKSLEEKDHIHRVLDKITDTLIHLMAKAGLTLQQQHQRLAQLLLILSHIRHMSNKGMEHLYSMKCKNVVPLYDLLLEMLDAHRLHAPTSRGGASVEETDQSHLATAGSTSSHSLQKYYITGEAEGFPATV
Sequence of Thyrotropin-releasing hormone receptor (Homo sapiens) (P34981 whole entry, looked up): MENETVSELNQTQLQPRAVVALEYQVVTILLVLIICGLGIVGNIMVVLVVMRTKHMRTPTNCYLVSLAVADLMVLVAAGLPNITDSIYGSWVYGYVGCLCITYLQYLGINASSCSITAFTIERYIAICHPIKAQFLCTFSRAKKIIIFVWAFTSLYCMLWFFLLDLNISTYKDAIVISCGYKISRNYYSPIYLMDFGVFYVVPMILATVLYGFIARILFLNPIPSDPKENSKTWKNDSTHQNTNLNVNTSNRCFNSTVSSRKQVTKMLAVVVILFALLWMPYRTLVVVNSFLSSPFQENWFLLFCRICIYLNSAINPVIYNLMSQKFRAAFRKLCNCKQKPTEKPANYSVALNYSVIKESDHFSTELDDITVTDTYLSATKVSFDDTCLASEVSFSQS

Consider `CCC(=O)OCc1ccc(OC)cc1`, for which the Potency result in assay [1], in assay [2], in assay [3], in assay [4], in assay [5] and in assay [6] was “inactive” each time. The Potency result in assay [7], in [8], in [9], in assay [10], in [11] and in assay [12] was “inactive” throughout. The Potency result in assay [13], in [14] and in [15] was “inactive” each time. Also, in [16], the result was inactive.
As for `COc1ccc(-n2nc(C(F)F)cc2-c2ccc(S(C)=O)cc2)cc1` (configuration not stated), the Potency result in assay [1], in assay [5], in [6], in assay [18], in assay [7] and in assay [8] was “inactive” in each case. Further, the Potency result in assay [9], in assay [10], in assay [12] and in assay [14] was “inactive” throughout. Further, in assay [17], the Potency is 1.09 µM (active). Further, the molecule was classed as inactive in assay [19] and in assay [16].
Regarding `Cc1ccc(N(CCO)CCO)cc1`, the Potency entry in assay [1], in assay [17], in [4], in [5], in assay [18] and in [7] was “inactive” each time. The Potency result in [9], in assay [10], in assay [11], in [12], in [13] and in assay [14] was “inactive” each time. Besides, in [15], the Potency entry was “inactive”. Besides, the outcome in assay [19] was inactive.
As to `O=C(O)CO`, the Potency entry in [1], in assay [2], in assay [3], in assay [4], in [5] and in assay [6] was “inactive” in each case. Further, the Potency entry in [18], in [7], in assay [8], in [9], in assay [10] and in [11] was “inactive” throughout. The Potency entry in assay [12], in assay [13], in [14] and in [15] was “inactive” throughout. In assay [16], the molecule was called inactive.
Regarding `CCC(CO)(CO)[N+](=O)[O-]`, the Potency entry in assay [1], in assay [17], in [4], in [5], in assay [6] and in assay [7] was “inactive” each time. The Potency entry in assay [8], in assay [9], in assay [10], in [11], in assay [12] and in assay [14] was “inactive” throughout. In assay [15], the Potency entry was “inactive”. For the same molecule, the result in assay [19] was inactive.
For `CCCCCCCC(=O)Oc1c(Br)cc(C#N)cc1Br`, the Potency entry in assay [1], in assay [4], in assay [7], in assay [9], in [10] and in assay [15] was “inactive” in each case. For the same molecule, the Potency in assay [17] is 27.2 µM (active). The molecule was called inactive in assay [19] and in assay [16].
In the case of `O=C(NC(Cc1cc(=O)[nH]c2ccccc12)C(=O)O)c1ccc(Cl)cc1` (configuration not stated), the Potency result in assay [1], in assay [17], in [4], in assay [18], in assay [7] and in assay [9] was “inactive” in each case. Besides, the Potency entry in [10], in [11], in assay [12], in assay [13], in assay [14] and in assay [15] was “inactive” throughout. Also, the call in assay [19] and in assay [16] was inactive.
